Measured values published in ChEMBL document CHEMBL3988442, “University of Dundee, Small-Polar-MMV Screening Library” (2021).

target: AMP-activated protein kinase, AMPK (Homo sapiens) (UniProt P54646+O43741+P54619+Q9UGJ0+Q9Y478+Q13131+Q9UGI9); assay: AMP-dependent Kinase enzyme assay. An in vitro enzyme assay that detects ADP turnover that is directly proportional to AMPK activity. This uses naive AMPK that is activated during the assay with MK-8722; type: functional; design: scale not given: direction of the effect not stated beside the values; conditions: 30 µM

Structure (SMILES)	Percent Effect
CC(=O)N1CCCC1CCc1ccnc(-c2cncnc2)c1 (stereo not given)	22.4%
O=C(c1cnnn1-c1ccccc1)N1CCCC(c2ccn[nH]2)C1 (stereo not given)	-5.43%
CCN(CC)S(=O)(=O)NCC1COc2ccccc2O1 (stereo not given)	8.6%
O=C(NCCc1cc(N2CCOCC2)nc(N2CCCC2)n1)C1CC1	13.9%
Cc1cnn(C2CCCN(C(=O)c3cc(-c4ccccc4C)n[nH]3)C2)c1 (stereo not given)	1.68%
c1ccc(C2CN(C3CC3)CC3(CCN(Cc4cscn4)CC3)C2)cc1 (stereo not given)	4.81%
COc1ccccc1S(=O)(=O)N1CCN(C)[C@@H]2CS(=O)(=O)C[C@@H]21	-1.29%
COCC1(Nc2nc(C)nc3c2cnn3C)CCCC1	-2.92%
O=C(NCCc1nccs1)N1CCC(n2cccc2)CC1	-2.66%
CCc1cc(CN2CCCCC2c2ccc(F)cc2)on1 (stereo not given)	2.23%
CN(CC(=O)NCC(F)(F)F)Cc1cccc2c1OCCO2	3.65%
CC(C)(N)C(=O)N1CCCC(C(=O)c2ccc(C(C)(C)C)cc2)C1 (stereo not given)	17.9%
CCn1ncnc1C1CC(=O)NCc2nc(N3CCCC3)sc21 (stereo not given)	-10.2%
Cc1cnn(CCCNC(=O)NCCC(=O)Nc2ccccc2)c1	11.1%
OCCN1CCCC(c2cccc(-c3ccccc3F)n2)C1 (stereo not given)	20.3%
CC(C)c1nc(C2CCCN2CCS(C)(=O)=O)no1 (stereo not given)	6.84%
Cc1[nH]nc(CCC(=O)N2CCc3ncnc(NCCO)c3CC2)c1C	3.08%
Cn1c(N)nnc1SCc1c(F)cccc1Br	4.93%
COc1cccc(-c2n[nH]cc2-c2nc(CN3CCCC3)no2)c1	-4.34%
Cc1cccc(C2(CNC(=O)c3ccnc(N(C)C)c3)CCOCC2)c1	-0.987%

Structure (SMILES)	Percent Effect
Fc1cc(CCNc2ccc3nccn3n2)c2c(c1)COCO2	17.6%
O=C(COc1ccc(-n2cccn2)nn1)NC1CCCCC1	-0.431%
CCCN(CCc1ccccn1)C(=O)Cn1cc(C)cn1	3.83%
CC1CCN(C(=O)CCN2Cc3ccccc3C[C@H]2C(N)=O)C1 (stereo not given in full)	-7.65%
Cn1nc(C(=O)NCc2ccc(OC3CCCCC3)nc2)ccc1=O	8.07%
CCC(=O)NC(C)c1ccccc1C (stereo not given)	14.9%
CN(C(=O)c1ccc2c(c1)nc(N1CC[C@H](O)C1)n2C)C1CCSCC1	9.79%
COc1ccc(Oc2cc(CN)ccn2)cc1	-36.1%
COc1ccc2c(c1)OCC(CNC1CCc3ncnn3C1)=C2 (stereo not given)	7.82%
O=C(CNC1(CCO)CCOCC1)Nc1ccc(F)cc1F	-0.128%
COc1ccc(C(=O)N2C[C@@H](O)[C@H](NCc3ncccc3C)C2)cc1	-3.45%
CCOc1ccc(Cl)cc1CCNC(=O)c1ccc(=O)n(C)c1	7.18%
O=C(c1coc(-c2ccccc2)n1)N1CCCC1	5.08%
CN(CCc1noc(C2CC2)n1)C(=O)C1(N2CCCC2)CCCC1	-3.61%
Cc1nn2cccnc2c1C(=O)NCc1ccccc1OC1CCC1	6.53%
O=C1CN(Cc2cn(C3CCN(C4CSCCSC4)CC3)nn2)CCN1	-9.53%
Cc1nccc(CN2Cc3nccn3CC2c2ccccc2)n1 (stereo not given)	15%
CNc1nc(C)c(C(=O)N2C[C@@H](C(=O)O)[C@H](C3CC3)C2)s1	3.27%
O=C(NCc1csc(Br)c1)Nc1cn[nH]c1	-3.79%
CCCC(=O)Nc1cccc(C(=O)N(C)CCCC2CCCO2)c1 (stereo not given)	7.97%
